Inconclusive results are not listed. Active and inactive are the calls of the source. Calls follow the shape of the full dose curve.
How the values were obtained:
[1] = Primary qHTS for Huh7 cytotoxicity: counterscreen for inhibitors of MERS-S pseudotyped particle cell entry (AID 1479147); settings: outcome: dose series up to 57.1 µM unless noted
[2] = Primary qHTS for inhibitors of MERS-S pseudo-typed particle cell entry (AID 1479149); settings: outcome: dose series up to 57.1 µM unless noted; also: nearly all actives have a fitted effect of over 60% in size; also: potency is read from the fitted curve at half-maximal effect
[3] = Primary qHTS for Vero E6 cytotoxicity: counterscreen for inhibitors of SARS-S pseudo-typed particle cell entry (AID 1479150); settings: outcome: dose series up to 57.1 µM unless noted
[4] = Cytotoxicity counterscreen for inhibitors of SARS-CoV-2 cell entry (AID 1645845); settings: outcome: dose series up to 57.1 µM unless noted; also: nearly all actives have a fitted effect of over 50% in size
Method in brief: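 Expi293F/hACE2 cells seeded overnight; cpd pin-transferred in DMSO, 1 h preincubation, + media, 48 h 37 C 5% CO2; ATPLite 1step luminescence; normalized to cells and no cells.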

[5] = Primary qHTS to identify inhibitors of SARS-CoV-2 cell entry (AID 1645846); settings: SARS-CoV-2 pseudovirus cell entry assay, luminescence; activity change, negative = inhibition: at 57.1 µM (top of the series) unless noted; also: nearly all actives have a fitted effect of over 45% in size; also: potency is read from the fitted curve at half-maximal effect
Method in brief: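 Luminescence readout (Bright-Glo luciferase) 48 h after pseudoparticle addition. HEK293-ACE2 cells, 1500/well; compound pre-incubation 1 h; Normalized to spike PP and bald PP.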

CC(C)CCC[C@@H](C)[C@H]1CC[C@H]2[C@@H]3CC=C4C[C@@H](O)CC[C@]4(C)[C@@H]3CC[C@]12C
inactive: Potency [1] | Potency [2] | Potency [3] | Potency [4] | Potency [5]

O=C1N=C(N2CCOCC2)CN1c1ccc(Cl)cc1
inactive: Potency [1] | Potency [2] | Potency [3] | Potency [4]

CCN(CC)C(=O)[C@]1(c2ccccc2)C[C@H]1CN
inactive: Potency [1] | Potency [2] | Potency [3] | Potency [4]

NC(N)=NCC1COC2(CCCCC2)O1 (centres undefined)
inactive: Potency [1] | Potency [2] | Potency [3] | Potency [4]

CC(C)(C)NCC(O)c1ccc(O)c(CO)n1 (centres undefined)
inactive: Potency [1] | Potency [2] | Potency [3] | Potency [4] | Potency [5]

CCC[C@@H]1C[C@@H](C(=O)N[C@@H](C2O[C@H](SC)[C@H](O)[C@@H](O)[C@H]2O)[C@H](C)Cl)N(C)C1 (some centres undefined)
inactive: Potency [1] | Potency [2] | Potency [3] | Potency [4] | Potency [5]

NC(=O)c1ccc[n+]([C@@H]2O[C@H](COP(=O)([O-])OP(=O)(O)OC[C@H]3O[C@@H](n4cnc5c(N)ncnc54)[C@H](O)[C@@H]3O)[C@@H](O)[C@H]2O)c1
-19.8%: activity change, negative = inhibition [5]
inactive: Potency [1] | Potency [2] | Potency [3] | Potency [4]

CN1C2CC[C@@H]1CC(OC(=O)[C@H](CO)c1ccccc1)C2 (some centres undefined)
inactive: Potency [1] | Potency [2] | Potency [3] | Potency [4]
-26.3%: activity change, negative = inhibition [5]

CN1c2c(nc(N)[nH]c2=O)NC[C@@H]1CNc1ccc(C(=O)N[C@@H](CCC(=O)O)C(=O)O)cc1
inactive: outcome [1] inactive [at 5.34 µM] | outcome [2] inactive [at 5.34 µM] | outcome [3] inactive [at 5.34 µM] | outcome [4] inactive [at 5.25 µM]

CCC(=O)O[C@@H]1CC(=O)O[C@H](C)C/C=C/C=C/[C@@H](O)[C@H](C)C[C@H](CC=O)[C@H](OC2O[C@H](C)[C@@H](O[C@H]3C[C@@](C)(O)[C@@H](OC(=O)CC)[C@H](C)O3)[C@H](N(C)C)[C@H]2O)[C@H]1OC (some centres undefined)
inactive: Potency [1] | Potency [2] | Potency [3] | Potency [4]
-26.3%: activity change, negative = inhibition [5]

CCCCN(CCCC)C(=S)[S-].CCCCN(CCCC)C(=S)[S-].[Zn+2]
inactive: Potency [1] | Potency [2] | Potency [3] | Potency [4]

N=c1ccn2c(n1)O[C@@H]1[C@@H](O)[C@H](CO)O[C@@H]12
inactive: Potency [1] | Potency [3] | Potency [4]
active: Potency [2] 8.91 µM | Potency [5] 2.51 µM

COc1nc2ccc(Br)cc2cc1[C@@H](c1ccccc1)[C@@](O)(CCN(C)C)c1cccc2ccccc12
inactive: Potency [1] | Potency [2] | Potency [3] | Potency [4]

CC[C@@H]1CCN[C@H](C(=O)N[C@@H]([C@H]2O[C@H](SC)[C@H](O)[C@@H](O)[C@H]2O)[C@H](C)Cl)C1
inactive: Potency [1] | Potency [2] | Potency [3] | Potency [4]

CCC(C)C(C(=O)OCC[N+](C)(CC)CC)c1ccccc1 (centres undefined)
inactive: Potency [1] | Potency [2] | Potency [3] | Potency [4]

CC[N+](CC)(CC)CCC(O)(c1ccccc1)C1CCCCC1 (centres undefined)
inactive: Potency [1] | Potency [2] | Potency [3] | Potency [4]

O=C(O)[C@H]1OC(O)[C@H](O)[C@@H](O)[C@@H]1O (some centres undefined)
inactive: Potency [1] | Potency [2] | Potency [3] | Potency [4]

CCCCCCC(=O)O[C@H]1CC[C@H]2[C@@H]3CCc4cc(O)ccc4[C@H]3CC[C@]12C
inactive: Potency [1] | Potency [2] | Potency [3] | Potency [4]

CC(=O)Nc1c(I)c(C(=O)N[C@H]2C(O)O[C@H](CO)[C@@H](O)[C@@H]2O)c(I)c(N(C)C(C)=O)c1I (some centres undefined)
inactive: Potency [1] | Potency [2] | Potency [3] | Potency [4]

CON=C1C[C@]2(C[C@@H]3C[C@@H](C/C=C(\C)C[C@@H](C)/C=C/C=C4\CO[C@@H]5[C@H](O)C(C)=C[C@@H](C(=O)O3)[C@]45O)O2)O[C@H](/C(C)=C/C(C)C)[C@H]1C
inactive: Potency [1] | Potency [2] | Potency [3] | Potency [4]

C#C[C@]1(OC(C)=O)CC[C@H]2[C@@H]3CCC4=CC(=O)CC[C@@H]4[C@H]3CC[C@@]21C
inactive: Potency [1] | Potency [2] | Potency [3] | Potency [4]

CC(C)c1nc(N(C)S(C)(=O)=O)nc(-c2ccc(F)cc2)c1/C=C/[C@@H](O)C[C@@H](O)CC(=O)O
inactive: Potency [1] | Potency [2] | Potency [3] | Potency [4]

CC(=O)N(CC(C)C(=O)O)c1c(I)cc(I)c(N)c1I (centres undefined)
inactive: Potency [1] | Potency [2] | Potency [3] | Potency [4]

Cc1ccc(S(=O)(=O)O)cc1
inactive: Potency [1] | Potency [2] | Potency [3] | Potency [4]
-13.7%: activity change, negative = inhibition [5]

CN1CC(O)c2cc(N=NC(=N)N)c(O)cc21 (centres undefined)
inactive: Potency [1] | Potency [2] | Potency [3] | Potency [4]
-23.2%: activity change, negative = inhibition [5]

Cc1ccccc1-c1cc(N2CCN(C)CC2)ncc1N(C)C(=O)C(C)(C)c1cc(C(F)(F)F)cc(C(F)(F)F)c1
3.24%: activity change, negative = inhibition [5]
inactive: Potency [1] | Potency [2] | Potency [3] | Potency [4]

CC(=O)OCC1=C(C(=O)O)N2C(=O)[C@@H](NC(=O)[C@H](N)c3ccccc3)[C@H]2SC1
-7.18%: activity change, negative = inhibition [5]
inactive: Potency [1] | Potency [2] | Potency [3] | Potency [4]

CO/N=C(/C(=O)N[C@@H]1C(=O)N2C(C(=O)O)=C(CSC(=O)c3ccco3)CS[C@H]12)c1csc(N)n1
inactive: Potency [1] | Potency [2] | Potency [3] | Potency [4]
-26.3%: activity change, negative = inhibition [5]

CCCCCCO[C@@H](C)c1cccc(-c2csc(NC(=O)c3cc(Cl)c(/C=C(\C)C(=O)O)c(Cl)c3)n2)c1OC
-33.5%: activity change, negative = inhibition [5]
inactive: Potency [1] | Potency [2] | Potency [3] | Potency [4]

CCC(c1ccccc1)c1noc(CCN(CC)CC)n1 (centres undefined)
inactive: Potency [1] | Potency [2] | Potency [3] | Potency [4]
-15.7%: activity change, negative = inhibition [5]

— PubChem BioAssay (NCATS)
